According to PubChem BioAssay (Tox21):
Records with an inconclusive call do not appear. Where a call stands in place of a potency, no number is given. Values without a mark were called inactive. Calls of active or inactive are those of the source. The call rests on the fitted dose curve; in most records, active means well fitted cell-killing curve with a large enough effect in the repeat runs; inconclusive means weak or mixed curves, or effect the other way; inactive means flat fitted curve, though single readings scatter.

Test: qHTS assay to identify small molecule antagonists of the estrogen receptor alpha (ER-alpha) signaling pathway using the BG1 cell line in the presence of 0.1 nM 17-beta-estradiol - cell viability counter screen (AID 1259241); further: nearly all actives have a fitted effect of over 40% in size
Settings: VM7Luc4E2 (BG1) viability, CellTiter-Fluor protease, 22 h, 0.1 nM estradiol agonist added; series mostly up to 92.4 µM
From the text: National Center for Advancing Translational Sciences [NCATS]
NIH Chemical Genomics Center [NCGC]
U.S. Environmental Protection Agency [EPA]
National Institutes of Environmental Health Sciences [NIEHS]
National Toxicology Program [NTP]
U.S. Food and Drug Administration [FDA]
Estrogen receptor (ER), a member of the nuclear hormone receptor plays an important role in development, metabolic homeostasis and reproduction. Two subtypes of ER, ER-alpha and ER-beta, have similar expression patterns with some uniqueness in both types. Endocrine disrupting chemicals (EDCs) and their interactions with steroid hormone receptors like ER causes disruption of normal endocrine function. Therefore, it is important to understand the effect of environmental chemicals in ER signaling pathway. For identifying ER antagonists, VM7Luc4E2 cell line was used to screen against Tox21 compound libraries.
VM7Luc4E2 cell line (provided by Denison MS, University of California) endogenously express full-length ER-alpha and is stably transfected with a plasmid containing four estrogen responsive elements (ERE) upstream of a luciferase reporter gene. The current screening for identification of ER-alpha inhibitors against Tox21 compound libraries used lower concentration (0.1 nM) of 17beta-Estradiol as a stimulator. The cytotoxicity of the Tox21 compound libraries against VM7Luc4E2 cell line was tested by measuring live-cell protease activity using CellTiter-Fluor assay in the same wells.
Tox21 Assay Protocol Summary:
VM7Luc4E2 cells were cultured in phenol red free assay medium containing 10% charcoal stripped FBS for 5 days prior to the assay. The cells were dispensed at 4,000 cells/well in 4 uL of assay medium into white wall/solid-bottom 1536-well plates (Corning Life Sciences, Corning, NY) using a Multidrop Combi (ThermoFisher Scientific, Waltham, MA) dispenser. After the assay plates were incubated at 37C and 5% CO2 for 24 hr, 23 nL of compounds dissolved in DMSO, positive controls or DMSO only was transferred to the assay plates by a Pintool station (Kalypsys, San Diego, CA). The transfer of compounds was followed by the addition of 1 uL of 0.1 nM (final concentration) agonist (17beta-Estradiol)/assay medium using a Flying Reagent Dispenser (FRD, Aurora Discovery, San Diego, CA). The plates were incubated at 37C and 5% CO2 for 22 hr. For cytotoxicity assay, 1 uL of CellTiter-Fluor reagent (Promega Corporation, Madison, WI) was added to each well using the FRD and after 30 min incubation at 37C and 5% CO2, The fluorescence intensity was measured using ViewLux plate reader (PerkinElmer, Shelton, CT).

| Compound | Potency | activity change, negative = cytotoxicity |
| --- | --- | --- |
| CCOCCn1c(C2CCN(CCc3ccc(C(C)(C)C(=O)O)cc3)CC2)nc2ccccc21 | inactive | – |
| CC(C)(CCl)c1ccccc1 | inactive | – |
| COc1cc2c(cc1OC)-c1cc(=Nc3c(C)cc(C)cc3C)n(C)c(=O)n1CC2 | inactive | – |
| CCOC(=O)CC(=O)C(=O)OCC | inactive | – |
| O=C(N[C@@H](c1ccccc1)[C@@H]1CCCCN1)c1cccc(C(F)(F)F)c1Cl | inactive | – |
| C[N+](C)(C)CCOC(N)=O | inactive | – |
| CC1CC(O)CC(C)(C)C1 (stereo not given) | inactive | – |
| Oc1cc(O)c(Cl)cc1Cl | inactive | – |
| Fc1c(F)c(F)c(Br)c(F)c1F | inactive | – |
| O=C(O)c1ccccc1NCCc1ccccc1 | inactive | – |
| CCOC(=O)/C=C/C(=O)O | inactive | – |
| OC/C(Br)=C(\Br)CO | inactive | – |
| CCC1(C)CC(=O)NC1=O (stereo not given) | inactive | – |
| CCCCCCOC(=O)C(C)C | inactive | – |
| O=C(c1ccc(O)cc1)c1ccc(Cl)cc1 | inactive | – |
| O=C(Nc1ccc([N+](=O)[O-])cc1)Nc1ccc([N+](=O)[O-])cc1 | inactive | – |
| Cc1cc(O)c2c(O)c3c(O)cccc3cc2c1 | inactive | – |
| CCCCCCCCCOC(C)=O | inactive | – |
| CC(=N\O)/C(C)=N/O | inactive | – |
| C=C(C)C(=O)OCCOC(=O)CC(C)=O | inactive | – |

| Compound | Potency | activity change, negative = cytotoxicity |
| --- | --- | --- |
| CCCCC(CC)C(=O)OCCOCCOCCOCCOC(=O)C(CC)CCCC (stereo not given) | inactive | – |
| COCCOC | inactive | – |
| C[N+]1(C)CCC(=C(c2ccccc2)c2ccccc2)CC1 | inactive | – |
| COc1cc2c(N3CCN(C(=O)Nc4ccc(OC(C)C)cc4)CC3)ncnc2cc1OCCCN1CCCCC1 | inactive | – |
| CCCc1c(OCCCOc2ccc(OCC(=O)O)cc2)ccc(C(C)=O)c1O | inactive | – |
| O=C1OCCN1/N=C/c1ccc([N+](=O)[O-])o1 | inactive | – |
| O=C(CCC1CCN(Cc2ccccc2)CC1)c1ccc2c(c1)NCCCC2 | inactive | – |
| Cc1oncc1C(=O)Nc1ccc(C(F)(F)F)cc1 | inactive | – |
| CCCCC(CC)COC(=O)COc1ccc(Cl)cc1C (stereo not given) | inactive | – |
| CC1C2CC(CC2C2CCCC(O)C2)C1(C)C (stereo not given) | inactive | – |
| CCCC(=O)O[C@]1(C(=O)COC(=O)CC)CC[C@H]2[C@@H]3CCC4=CC(=O)CC[C@]4(C)[C@H]3[C@@H](O)C[C@@]21C | – | 7.4% [at 19 µM] |
| O=c1[nH]c2ccc(S(=O)CCN3CCC(Cc4ccc(F)cc4)CC3)cc2o1 (stereo not given) | inactive | – |
| c1ccc(COCc2ccccc2)cc1 | inactive | – |
| CC(C)(C)C(=O)O | inactive | – |
| CC1=CC(O)CC(C)(C)C1 (stereo not given) | inactive | – |
| CC(COc1ccc(C(C)(C)C)cc1)OS(=O)OCCCl (stereo not given) | inactive | – |
| CCc1cccc(N(C)C(N)=Nc2cccc3ccccc23)c1 | inactive | – |
| CCCCC(CC)CNCC(CC)CCCC (stereo not given) | inactive | – |
| CC(C)CCCCCOC(=O)CCCCC(=O)OCCCCCC(C)C | inactive | – |
| CO[Si](C)(OC)OC | inactive | – |
